Experimental findings from PubChem BioAssay (Tox21) are described below.

“And” between values parts separate entries of the source, which are not always exact repeats. Equal entries are not always repeated. Records with an inconclusive call do not appear. Where a call stands in place of a potency, no number is given. Some compounds were tested as several samples or in several runs, with calls that do not always agree. The source made the active and inactive calls. Calls come from the whole dose curve; as a rule, active = well fitted curve in the direction sought with a large enough effect in the repeat runs; inconclusive = weak or mixed curves; inactive = no such curve, though single readings can be large; an effect the other way counts as inactive or inconclusive.
Note: nearly all actives have a fitted effect of over 50% in size.
Potency is the fitted concentration of half-maximal effect.

The first assay can be described thus: qHTS RealTime-Glo MT Cell Viability Assay in HepG2 cells - 24 hour (AID 1224867). The following applies: RealTime-Glo luminescence; series mostly up to 76.8 µM; activity change, negative = cytotoxicity: at the top concentration. The method, boiled down: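 Luminescence read-out: viable HepG2 cells reduce a prosubstrate to a NanoLuc substrate, giving a signal proportional to live cell number. Reads taken at 0, 8, 16, 24, 32 and 40 h of compound exposure at 37 C.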
A general note: Quantitative high-throughput screening tests each substance at several concentrations.
On to `OC[C@H]1O[C@@H]2O[C@H]3[C@H](O)[C@@H](O)[C@@H](O[C@H]4[C@H](O)[C@@H](O)[C@@H](O[C@H]5[C@H](O)[C@@H](O)[C@@H](O[C@H]6[C@H](O)[C@@H](O)[C@@H](O[C@H]7[C@H](O)[C@@H](O)[C@@H](O[C@H]8[C@H](O)[C@@H](O)[C@@H](O[C@H]1[C@H](O)[C@H]2O)O[C@@H]8CO)O[C@@H]7CO)O[C@@H]6CO)O[C@@H]5CO)O[C@@H]4CO)O[C@@H]3CO`, for which the Potency result is “inactive”. As to `CCCCC(CC)COCC1CO1` (stereo unspecified), the Potency entry was “inactive”. With `Cc1cccc(C(=O)O)c1`, the Potency result is “inactive”.

In the case of `O=[N+]([O-])c1ccc2c(c1)Cc1ccccc1-2`, the Potency result is “inactive”. With `CCCCC/C=C/C=C/C=O`, the “activity change, negative = cytotoxicity” value was -17% (inactive). Turning to `O=c1oc(=O)c2cc3c(=O)oc(=O)c3cc12`, the Potency result was “inactive”.

For `Cc1c(OCC(F)(F)F)ccnc1CS(=O)c1nc2ccccc2[nH]1` (stereo unspecified), the Potency entry is “inactive”. Turning to `CCC(C)c1ccccc1O` (stereo unspecified), the Potency result was “inactive”. Still for that read-out and setting: with `Nc1ncn([C@@H]2O[C@H](CO)[C@@H](O)[C@H]2O)c(=O)n1` the entry was “inactive”; with `CC(C)OC(=O)C(C)(C)Oc1ccc(C(=O)c2ccc(Cl)cc2)cc1`, “inactive”; with `Cc1ccc2c(n1)Oc1ccc(C(C)C(=O)OCC(=O)N(C)C)cc1C2` (stereo unspecified), “inactive”. For the molecule `Brc1cc(Oc2cc(Br)c(Br)c(Br)c2Br)c(Br)c(Br)c1Br`, the Potency result is “inactive”. On to `CCCCOCCOCCOCCO`, for which the Potency result was “inactive”. On to `CCCCC(CC)COP(=O)(OCC(CC)CCCC)OCC(CC)CCCC` (stereo unspecified), for which the Potency entry is “inactive”. Turning to `CCOC(=O)C(C#N)=C(c1ccccc1)c1ccccc1`, the Potency entry was “inactive”. In the case of `CC(C(=O)O)c1cccc(C(=O)c2ccccc2)c1` (stereo unspecified), the Potency entry was “inactive”. Still for that read-out and setting: with `CCC(C)CO` (stereo unspecified) the entry was “inactive”; with `O=C1OC2(c3cc(Br)c(O)c(Br)c3Oc3c2cc(Br)c(O)c3Br)c2c(Cl)c(Cl)c(Cl)c(Cl)c21`, “inactive”; with `CC(CCC(=O)O)(c1ccc(O)cc1)c1ccc(O)cc1`, “inactive”.

As to `C[C@]12CC[C@H]3[C@@H](CCC4=CC(=O)CC[C@@]43C)[C@@H]1CC[C@@H]2C(=O)CO`, the Potency result is “inactive”. As for `Nc1ncnc2nc[nH]c12`, the Potency result was “inactive”. On the same count and under the same terms, under `CC(C)OB(OC(C)C)OC(C)C` stands “inactive”. With `C#C[C@]1(O)CC[C@H]2[C@@H]3CCc4cc(OC)ccc4[C@H]3CC[C@@]21C`, the Potency entry is “inactive”. In the case of `Clc1nc(Cl)c(Cl)c(Cl)c1Cl`, the Potency entry is “inactive”. For `CCCC(=O)O`, the Potency entry was “inactive”.

For the molecule `c1cc(-c2ccncc2)ccn1`, the “activity change, negative = cytotoxicity” value is -3.41% (inactive).

As to `C=C(C)C(=O)OCCOC(=O)C(=C)C`, the Potency result was “inactive”. For the molecule `O=C(c1ccccc1)c1ccccc1O`, the Potency result is “inactive”. The same measure, in the same setting: with `CCCCC(CC)COC(=O)c1ccc(N(C)C)cc1` (stereo unspecified) the entry was “inactive”; with `CC1=CC2C3CC(C=C3C)C2C1` (stereo unspecified), “inactive”; with `COC(=O)C1=C(C)NC(C)=C(C(=O)OCCN(C)Cc2ccccc2)C1c1cccc([N+](=O)[O-])c1` (stereo unspecified), 24.4 µM (active) and 10.7 µM (active). With `CC(=O)Oc1ccccc1C(=O)Nc1ncc([N+](=O)[O-])s1`, the Potency result was “inactive”. The same measure, in the same setting: with `c1ccc2cc(Nc3ccc(Nc4ccc5ccccc5c4)cc3)ccc2c1` the entry was “inactive”; with `CCCCc1oc2ccccc2c1C(=O)c1cc(I)c(OCCN(CC)CC)c(I)c1`, 39.2 µM (active) and 23.9 µM (active). On the same count and under the same terms, under `Cc1ccc(C)c(O)c1C` stands “inactive”; under `CC(C)Oc1ccc2c(=O)c(-c3ccccc3)coc2c1`, “inactive”; under `OC(CCl)CCl`, “inactive”. On to `Cn1cnc([N+](=O)[O-])c1Sc1ncnc2nc[nH]c12`, for which the Potency entry is “inactive”.

In the case of `O=C(/C=C/c1ccccc1)OCc1ccccc1`, the Potency entry is “inactive”.

The nature of the next assay: qHTS RealTime-Glo MT Cell Viability Assay in HEK293 cells - 32 hour (AID 1224868). For activity change, negative = cytotoxic: top concentration of the series differs between compounds. The settings on record: RealTime-Glo luminescence; series mostly up to 76.8 µM; activity change, negative = cytotoxic: at the top concentration. The method, boiled down:
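Nonlytic real-time viability readout: viable cells convert prosubstrate to NanoLuc substrate, giving luminescence proportional to live cell number. HEK293, 600 cells/well, compound added after 5 h, continuous culture at 37 C.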
For `OC[C@H]1O[C@@H]2O[C@H]3[C@H](O)[C@@H](O)[C@@H](O[C@H]4[C@H](O)[C@@H](O)[C@@H](O[C@H]5[C@H](O)[C@@H](O)[C@@H](O[C@H]6[C@H](O)[C@@H](O)[C@@H](O[C@H]7[C@H](O)[C@@H](O)[C@@H](O[C@H]8[C@H](O)[C@@H](O)[C@@H](O[C@H]1[C@H](O)[C@H]2O)O[C@@H]8CO)O[C@@H]7CO)O[C@@H]6CO)O[C@@H]5CO)O[C@@H]4CO)O[C@@H]3CO`, the “activity change, negative = cytotoxic” value was 3.07% [at 35.3 µM] (inactive).

Consider `CCCCC(CC)COCC1CO1` (stereo unspecified), for which the Potency entry is “inactive”. Still for that read-out and setting: under `Cc1cccc(C(=O)O)c1` stands “inactive”; under `O=[N+]([O-])c1ccc2c(c1)Cc1ccccc1-2`, “inactive”. As for `CCCCC/C=C/C=C/C=O`, the “activity change, negative = cytotoxic” value is -23.9% (inactive). With `O=c1oc(=O)c2cc3c(=O)oc(=O)c3cc12`, the Potency entry was “inactive”.

As for `Cc1c(OCC(F)(F)F)ccnc1CS(=O)c1nc2ccccc2[nH]1` (stereo unspecified), the Potency was 19.5 µM (active) and 10.7 µM (active). In the case of `CCC(C)c1ccccc1O` (stereo unspecified), the Potency result is “inactive”. Consider `Nc1ncn([C@@H]2O[C@H](CO)[C@@H](O)[C@H]2O)c(=O)n1`, for which the “activity change, negative = cytotoxic” value was 0.736% [at 35.3 µM] (inactive). Consider `CC(C)OC(=O)C(C)(C)Oc1ccc(C(=O)c2ccc(Cl)cc2)cc1`, for which the Potency was 21.9 µM (active) and 10.7 µM (active). With `Cc1ccc2c(n1)Oc1ccc(C(C)C(=O)OCC(=O)N(C)C)cc1C2` (stereo unspecified), the “activity change, negative = cytotoxic” value is -23.6% [at 35.3 µM] (inactive). For the molecule `Brc1cc(Oc2cc(Br)c(Br)c(Br)c2Br)c(Br)c(Br)c1Br`, the Potency entry is “inactive”.

As to `CCCCOCCOCCOCCO`, the Potency entry is “inactive”. For `CCCCC(CC)COP(=O)(OCC(CC)CCCC)OCC(CC)CCCC` (stereo unspecified), the Potency result is “inactive”. As to `CCOC(=O)C(C#N)=C(c1ccccc1)c1ccccc1`, the Potency result was “inactive”. On the same count and under the same terms, with `CC(C(=O)O)c1cccc(C(=O)c2ccccc2)c1` (stereo unspecified) the entry was “inactive”; with `CCC(C)CO` (stereo unspecified), “inactive and 24.5 µM (active)”. Regarding `O=C1OC2(c3cc(Br)c(O)c(Br)c3Oc3c2cc(Br)c(O)c3Br)c2c(Cl)c(Cl)c(Cl)c(Cl)c21`, the “activity change, negative = cytotoxic” value is -3.52% [at 35.3 µM] (inactive). On to `CC(CCC(=O)O)(c1ccc(O)cc1)c1ccc(O)cc1`, for which the Potency entry was “inactive”.

Take `C[C@]12CC[C@H]3[C@@H](CCC4=CC(=O)CC[C@@]43C)[C@@H]1CC[C@@H]2C(=O)CO`: the Potency was 24.5 µM (active). As for `Nc1ncnc2nc[nH]c12`, the Potency result was “inactive”. Consider `CC(C)OB(OC(C)C)OC(C)C`, for which the Potency entry was “inactive”. Same read-out and setting: with `C#C[C@]1(O)CC[C@H]2[C@@H]3CCc4cc(OC)ccc4[C@H]3CC[C@@]21C` the figure was 24.5 µM (active) and 19 µM (active). Regarding `Clc1nc(Cl)c(Cl)c(Cl)c1Cl`, the Potency result is “inactive”. Consider `CCCC(=O)O`, for which the Potency result was “inactive”. As for `c1cc(-c2ccncc2)ccn1`, the Potency result is “inactive”. As for `C=C(C)C(=O)OCCOC(=O)C(=C)C`, the Potency result is “inactive”. For `O=C(c1ccccc1)c1ccccc1O`, the Potency result was “inactive”. As for `CCCCC(CC)COC(=O)c1ccc(N(C)C)cc1` (stereo unspecified), the Potency result was “inactive”. As to `CC1=CC2C3CC(C=C3C)C2C1` (stereo unspecified), the Potency entry was “inactive”.

In the case of `COC(=O)C1=C(C)NC(C)=C(C(=O)OCCN(C)Cc2ccccc2)C1c1cccc([N+](=O)[O-])c1` (stereo unspecified), the Potency is 21.7 µM (active) and 16.9 µM (active). Turning to `c1ccc2cc(Nc3ccc(Nc4ccc5ccccc5c4)cc3)ccc2c1`, the Potency entry is “inactive”.

Turning to `CCCCc1oc2ccccc2c1C(=O)c1cc(I)c(OCCN(CC)CC)c(I)c1`, the Potency is 34.9 µM (active) and 23.9 µM (active).

In the case of `Cc1ccc(C)c(O)c1C`, the Potency result was “inactive”. Same read-out and setting: with `OC(CCl)CCl` the entry was “inactive”; with `Cn1cnc([N+](=O)[O-])c1Sc1ncnc2nc[nH]c12`, 19.4 µM (active); with `O=C(/C=C/c1ccccc1)OCc1ccccc1`, “inactive”.
